The list is not random: actives were taken first. Their share in the collection is about 2.8%.
GASC-1 inh: inhibitors of GASC-1 histone demethylase, primary screen, biochemical, fluorescence, DELFIA europium | Lysine-specific demethylase 4C (Homo sapiens), Q9H3R0 | GST-JMJD2C(1-420) H3K9me3 demethylation | inhibition, % at 2.35 µM | hit rate 0.069% among 330,000;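 active = more than half of a compound's replicate wells show inhibition beyond 50%, single wells judged on their own value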;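 also: signal counts dimethyl H3K9 product captured on neutravidin plate; 0% = median of DMSO wells and 100% = 0.3 times that DMSO median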
proKLK7 act: proKLK7 zymogen activators, primary screen, biochemical, fluorescence intensity; Kallikrein-7 (Homo sapiens), P49862; purified proKLK7, EDANS-DABCYL substrate fluorescence; 100% is mature enzyme control, 0% vehicle; activation, % at 7 µM; hit rate 0.9% among 370,000;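 active = activation above the mean of all tested compounds plus 3 SD, computed per campaign excluding outliers beyond control limits, cut at about 13% in these data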
Target sequence (P49862 whole entry, looked up): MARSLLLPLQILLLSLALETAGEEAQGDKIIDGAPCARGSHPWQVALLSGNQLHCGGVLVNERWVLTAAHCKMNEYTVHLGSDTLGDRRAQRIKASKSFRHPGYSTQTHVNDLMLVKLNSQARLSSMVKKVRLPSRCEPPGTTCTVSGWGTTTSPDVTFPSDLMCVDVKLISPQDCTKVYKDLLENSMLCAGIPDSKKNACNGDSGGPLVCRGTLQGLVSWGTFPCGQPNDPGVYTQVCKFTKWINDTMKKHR
PG9 binder: binders of HIV-1 gp120 antibody PG9, primary screen, biochemical, TR-FRET. hit rate 0.43% among 360,000. HIV-1 gp120 / PG9 antibody interaction. inhibition, % at 6.7 µM. TR-FRET gp120-PG9 antibody binding; in the data active = inhibition above about 8.5%
PP1 inh: PP1-alpha phosphatase inhibitors, primary screen, counter-screen for PP5 inhibitor project, biochemical, fluorescence, OMFP substrate, single point. Serine/threonine-protein phosphatase PP1-alpha catalytic subunit (Homo sapiens), P62136. purified PP1alpha. inhibition, % at 6.7 µM. hit rate 0.9% among 320,000;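 active = inhibition above the mean inhibition of all tested compounds plus 3 SD, computed separately for each screening campaign, cut at about 15% in these data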
Target sequence (P62136 whole entry, looked up): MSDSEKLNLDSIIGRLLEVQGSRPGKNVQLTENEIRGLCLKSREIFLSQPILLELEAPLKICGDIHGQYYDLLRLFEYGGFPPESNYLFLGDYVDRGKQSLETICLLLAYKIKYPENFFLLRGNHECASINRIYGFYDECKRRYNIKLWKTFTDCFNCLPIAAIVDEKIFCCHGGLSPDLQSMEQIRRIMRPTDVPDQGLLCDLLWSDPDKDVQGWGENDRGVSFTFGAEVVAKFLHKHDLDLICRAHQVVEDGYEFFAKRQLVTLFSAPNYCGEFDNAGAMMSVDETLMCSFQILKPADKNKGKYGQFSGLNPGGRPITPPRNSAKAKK
Rev-erbA mod: modulators of Rev-erb alpha DNA binding, primary screen, biochemical, FITC-DNA, fluorescence polarization, uHTS | Nuclear receptor subfamily 1 group D member 1 (Homo sapiens), P20393 | Rev-erbα–FITC-DNA binding, 90 min | activity, % at 10 µM | hit rate 0.79% among 370,000 | AID 1259318, 2017;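 active = activity above about 14%, limit read from the data; passing the limit was not always enough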;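 also: 0% = DMSO wells with 35 nM protein and 100% = DMSO wells with 750 nM protein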
PP5 primary: PP5 phosphatase inhibitors, primary screen, biochemical, fluorescence | purified PP5c, OMFP substrate fluorescence | inhibition, % at 6.7 µM | hit rate 0.18% among 320,000 | AID 1987, 2009;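 active = inhibition above the campaign's mean inhibition across all tested compounds plus 3 SD, cut at about 9.5% in these data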;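 also: 0% = DMSO only and 100% = 100 µM cantharidin control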
PG9 bind confirm: binders of anti-gp120 antibody PG9, confirmation, biochemical, TR-FRET. TR-FRET PG9 antibody binding. inhibition, % at 6.7 µM. shares compounds with PG9 binder. hit rate 90% among 1,500; in the data active = inhibition above about 9%
PGV04 counter: binders of control antibody PGV04, counter-screen for PG9 antibody binder project, biochemical, TR-FRET, distinct HIV envelope site; shares compounds with PG9 binder; TR-FRET PGV04 antibody-gp120 binding; inhibition, % at 6.7 µM; hit rate 95% among 1,500; in the data active = inhibition above about 9.5%
PG9 bind DR: small-molecule binders of antibody PG9, dose response, biochemical, TR-FRET, HIV-1 gp120 antibody | shares compounds with PG9 binder | TR-FRET PG9 antibody-gp120 binding inhibition | IC50, µM | 95 tested, under 10 active; in the data active = IC50 below about 10 µM
PGV04 DR counter: binders of control antibody PGV04, dose response, counter-screen for PG9 antibody binder project, biochemical, TR-FRET, distinct HIV envelope site | IC50, µM | hit rate 20% among 95 | shares compounds with PG9 binder | TR-FRET binding to control antibody PGV04
PG126 DR counter: binders of control antibody PG126, dose response, counter-screen for PG9 antibody binder project, biochemical, TR-FRET, distinct HIV envelope site. shares compounds with PG9 binder. TR-FRET binding to antibody PG126, counterscreen. IC50, µM. hit rate 20% among 95. AID 651939, 2012
The depositor's hits bear a star; i = inactive; ? = inconclusive; nt = no result given; ! = not active in a repeat. Rule as the data show it, unless noted: active = IC50 below about 9 µM; inactive = the rest.

SMILES | GASC-1 inh | proKLK7 act | PG9 binder | PP1 inh | Rev-erbA mod | PP5 primary | PG9 bind confirm | PGV04 counter | others
N#CC1CCN(c2nc(-c3ccc(Br)cc3)cs2)CC1 | nt | nt | nt | nt | 3 | nt | nt | nt
COc1ccc(-n2c(=S)[nH]c3c(oc4ccccc43)c2=O)cc1 | 9 | -1 | 26* | -1 | 0 | 4 | 13* | 12* | PG9 bind DR=>67;PGV04 DR counter=i;PG126 DR counter=i
O=C(CNC(=O)c1sc2ccccc2c1Cl)NCc1ccc(F)cc1 | 0 | 1 | 12* | 1 | 10 | 0 | 8 | 21*
C[C@@H]1[C@@H](O)C[C@@]2(CC(=O)c3ccccc3O2)O[C@H]1c1ccccc1 | nt | 0 | nt | nt | -1 | nt | nt | nt
Cc1ccc(-c2nc3cccnc3s2)cc1NC(=O)C1c2ccccc2Oc2ccccc21 | 6 | -1 | 19* | nt | 5 | nt | 30* | 63*
Nc1ccc(-c2nc3ccc(-c4nc5ccccc5o4)cc3[nH]2)cc1 | -2 | -61 | 10* | -5 | -9 | 3 | 10* | 20*
CC(CCN1CCC(C(O)(c2ccccc2)c2ccccc2)CC1)Oc1cccc(Br)c1 (stereo not drawn) | nt | 1 | nt | nt | 8 | nt | nt | nt
Cc1ccc2c(c1)C1CS(=O)(=O)N(Cc3ccccc3)C(=O)N1C2 (stereo not drawn) | nt | 0 | nt | nt | -1 | nt | nt | nt
CCCCOc1ccc(C(=O)Nc2ccc3c(c2)C(=O)NC3=O)cc1 | 14 | -2 | 21* | -1 | -10 | -1 | 6 | 11*
COc1ccc(Cc2nnc(SCC(=O)c3ccc4c(c3)NC(=O)CO4)o2)cc1 | 39 | 0 | 9.3* | 0 | 10 | 1 | 13* | 30*
C#CCN1CC(N(C)CCOC(=O)CCCc2ccccc2)CS1(=O)=O (stereo not drawn) | nt | 0 | nt | nt | 4 | nt | nt | nt
CCc1ccc(Nc2n[n+](-c3ccccc3)c(-c3cc(OC)c(OC)cc3Br)s2)cc1 | -3 | 0 | -1 | 5 | 0 | 3 | nt | nt
CC(=O)c1sc(NC(=O)C(C)C)nc1C | 5 | 0 | 48* | 5 | -2 | 1 | 46* | 64*
COc1ccccc1C1C=C(c2ccc(Cl)cc2)Nc2nc(N3C(=O)CCC3=O)nn21 (stereo not drawn) | nt | 6 | 1 | 1 | 1 | -2 | nt | nt
CCn1c(CNC(=O)C2CCCCC2)cc2ccccc21 | 6 | 0 | 32* | -1 | -5 | 0 | 16* | 23*
CC(=O)c1cc(-c2ccc3nonc3c2)c(=O)n2c1CCC2 | nt | 0 | nt | nt | 6 | nt | nt | nt
Cc1cc(C)c2nc(SCC(=O)NC(=O)c3cccn3C)cc(C)c2c1 | -10 | 0 | 15* | 1 | 20 | -1 | 13* | 27*
COc1ccccc1Cn1c(=S)[nH]c2ccc(F)cc2c1=O | -2 | 0 | 32* | 5 | 7 | 3 | 18* | 17* | PG9 bind DR=i;PGV04 DR counter=i;PG126 DR counter=i
O=C(Cc1c[nH]c2ccccc12)Nc1ccc(Nc2cccnc2)c(-c2ccc(OC(F)(F)F)cc2)c1 | nt | 0 | 0 | nt | 9 | nt | nt | nt
COc1ccc(C(=O)COC(=O)c2cccc(-n3cnnn3)c2)c(OC)c1 | 0 | -1 | 18* | -5 | 7 | 0 | 6 | 9
NC(N)=NS(=O)(=O)c1ccc(NC(=S)NC(=O)c2ccc3c(c2)OCO3)cc1 | -4 | -1 | 9.5* | -1 | 13 | 0 | 15* | 22*
NC(=O)c1ccc(NC(=O)COC(=O)c2c[nH]c3ccccc23)cc1 | nt | 0 | 10* | nt | 2 | nt | 8.9* | 16*
CC(c1ccccc1)n1cc(C(=O)NCCCN2CCCC2)nn1 (stereo not drawn) | nt | 0 | nt | nt | -7 | nt | nt | nt
CN(Cc1ccccc1)C(=O)OCc1cn(Cc2ccccc2Cl)nn1 | nt | 0 | nt | nt | 2 | nt | nt | nt
Cc1cc(NC(=O)CSc2nc(C3CC3)nc3sc(C)c(C)c23)no1 | -3 | 0 | 8.9* | -3 | 7 | 0 | 13* | 12* | PG9 bind DR=>67;PGV04 DR counter=i;PG126 DR counter=i
SMILES | GASC-1 inh | proKLK7 act | PG9 binder | PP1 inh | Rev-erbA mod | PP5 primary | PG9 bind confirm | PGV04 counter | others
CN(C)c1ccc(S(=O)(=O)N2CCCCC2)cc1NC(=O)C1CSC2(C)CCC(=O)N12 (stereo not drawn) | 2 | 1 | 1 | -3 | 3 | -1 | nt | nt
CCOC(=O)c1c(NC(=O)CSc2nc3cc(Cl)ccc3c(=O)n2Cc2ccco2)sc(C(=O)N(C)C)c1C | -1 | 0 | 51* | 12 | -7 | 2 | 9.5* | 23*
CCCN(Cc1cc2ccc(C)cc2[nH]c1=O)S(=O)(=O)c1ccccc1 | -2 | 0 | 0 | 2 | 1 | 5 | nt | nt
CN1CCc2cccc3c2[C@H]1Cc1ccc(O)c(O)c1-3 | ? | -38 | 11*! | 1 | -3 | 1 | 12* | 15*
COc1ccccc1/C=C/C=N/n1c(-c2ccc(F)cc2)n[nH]c1=S | -6 | -1 | -1 | -3 | 0 | 0 | nt | nt
Cn1c(C(=O)NC2CCCCC2)cc2c(=O)n(C)c3ccccc3c21 | -26 | 0 | 12* | 6 | 5 | -2 | 15* | 26*
S=c1[nH]nc(-c2ccccn2)n1/N=C/c1ccc(-c2ccccc2Br)o1 | 18 | 0 | 15* | nt | -2 | nt | 8 | 25*
O=C(NC1CCCC1)C1C2C=CC3(CN(Cc4cccs4)C(=O)C13)O2 (stereo not drawn) | -9 | 0 | 29* | -5 | -1 | -2 | 9 | 9

Assay outcomes from PubChem.
